PubChem BioAssay AID540345 (The Scripps Research Institute Molecular Screening Center, 2011)
Values without a mark were called inactive. No rule for the calls is given here.

System: Imidazoline I2
Assay: selectivity profile over receptors, transporters, CYPs – biochemical, Ricerca HitProfilingScreen, CYP450, set 2, selectivity assay for GPR7 antagonist project, profiling panel (AID 540345)
Conditions: Ricerca radioligand binding/CYP panel, central, at 10 µM, hits give high values

Molecule `COc1ccc(Oc2c(Cl)cnn(C3c4ccccc4-c4ccccc43)c2=O)cc1` has an inhibition of 12%.
